# Assay results from PubChem BioAssay AID1822 (The Scripps Research Institute Molecular Screening Center, 2009).
# Out of some 290,000 compounds screened, about 3,500 (1.2%) were called active. The full list was thinned out, with actives kept by preference. Unmarked numbers belong to inactive results.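 The calls were made as follows: active = inhibition above the campaign mean inhibition over all tested compounds plus 3 SD (cut at about 28% in these data); inactive = the rest.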
# System: M18 aspartyl aminopeptidase (Plasmodium falciparum 3D7)
# Test: PfM18AAP inhibitors, malaria aminopeptidase, primary screen, biochemical, QFRET, recombinant enzyme (AID 1822);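 also: 0% = plate median of test compound wells and 100% = 2 mM ZnCl2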
# Conditions: H-Glu-NHMec fluorogenic cleavage, at 7.35 µM, hits give high values
row,Compound,inhibition
1,CC(C)(C)C(=O)NNC(=O)c1ccc(Oc2cc(Cl)cc(Cl)c2)o1,7.33%
2,O=C(CSc1ncn[nH]1)N/N=C/c1ccc(F)cc1,21.1%
3,COc1ccc(NC(=O)CN(C)C(=O)CNC(=O)C2CCCCC2)cc1,5.81%
4,N#Cc1ccc(CSc2ncccn2)cc1,0.4%
5,CC(C)(C)c1nnc(N/N=C/c2ccc(O)cc2)n(N)c1=O,44.5% (active)
6,CC(C)c1c(C(=O)N/N=C/c2ccccc2C(=O)O)nnn1-c1nonc1N,2.33%
7,CN1CCN(CCCCOc2ccccc2-c2ccccc2)CC1,2.29%
8,COc1cc(/C=N/O)ccc1OCc1ccc([N+](=O)[O-])cc1,2.23%
9,CC(C)(C)NC(=O)C(c1ccncc1)N(C(=O)CNC(=O)c1ccco1)c1ccc2c(c1)OCO2 (configuration not stated),35% (active)
10,COc1ccc(C(C(=O)NC(C)(C)C)N(Cc2ccc(F)cc2)C(=O)CCC(=O)Nc2cc(C)on2)cc1 (configuration not stated),-7.57%
11,COc1cccc2cc(-c3cc(=O)oc4cc(C)c(O)cc34)oc12,41.3% (active)
12,CCOC(=O)c1cccc(NS(=O)(=O)c2c(C(=O)N3CCCCCC3)c(C)n(C)c2C)c1,0.1%
13,CC(=O)Nc1cccc(C(=O)OCN2C(=O)c3ccccc3C2=O)c1,1.1%
14,O=C(O)c1ccccc1-c1ccccc1C(=O)Nc1ccccc1Br,-9.93%
15,Cc1c(C)n(Cc2ccc(Cl)cc2)c2ccc(C(=O)NCCCN3CCOCC3)cc12,-3.58%
16,CCOC(=O)c1cccc(NC(=O)CN2C(=O)C3CC=CCC3C2=O)c1 (configuration not stated),0.39%
17,Cc1[nH]c(C)c(S(=O)(=O)N2CCC(C)CC2)c1C(=O)N1CCCC1,-4.62%
18,c1ccc2c(c1)OCC(c1nn3cnnc3s1)O2 (configuration not stated),55.2% (active)
19,Nc1nc(SCC(=O)Nc2cc(C(F)(F)F)ccc2Cl)[nH]c(=O)c1NC(=O)c1ccco1,30.4% (active)
20,CC1CCN(S(=O)(=O)c2ccc3[nH]c(=O)ccc3c2)CC1,-0.17%
21,COc1cccc2sc(NNC(=O)c3nc4ccccc4s3)nc12,30.1% (active)
22,CCOc1ccccc1NC(=O)NC1CCCCCCC1,-2.13%
23,COc1cc(C(=S)N2CCOCC2)cc(OC)c1OC(=O)c1cc([N+](=O)[O-])cc([N+](=O)[O-])c1,8.8%
24,COc1ccc(NC(=O)COc2ccc(C(=O)c3ccc(F)cc3)cc2)cc1S(N)(=O)=O,-0.83%
25,COc1ccccc1/C=N\Nc1cc(C)nc(-n2nc(C)cc2C)n1,4.17%

row,Compound,inhibition
1,O=C(C1CCCO1)N1CCN(S(=O)(=O)c2ccc(Br)cc2)CC1 (configuration not stated),-7.44%
2,CC1CCC(NS(=O)(=O)c2ccc3c(c2)n(C)c(=O)c(=O)n3C)CC1 (configuration not stated),-14%
3,CCC(C)[C@H](NC(=O)N1CCn2c1nc1ccccc12)C(=O)NCc1ccc(OC)cc1 (some centres not stated),9.53%
4,Nc1ccc2nc3c(=O)[nH]c(=S)[nH]c3nc2c1,28.9% (active)
5,CNC(=O)c1c(NC(NC(=O)c2ccco2)C(=O)c2ccc(Cl)cc2)sc2c1CCCC2 (configuration not stated),35% (active)
6,CN(Cc1ccccc1)CC(O)COc1ccc(CNCc2cc3ccccc3s2)cc1 (configuration not stated),-3.49%
7,Cc1ccc(OCc2n[nH]c(=S)n2-c2ccc(C)cc2)cc1,14.1%
8,O=S1(=O)CCOC[C@H](CC2CCCCC2)N1Cc1ccc(F)cc1,-13.1%
9,COC(=O)NNC1=CC(=O)CC(C)(C)C1,9.27%
10,COc1ccc(S(=O)(=O)Nc2ccc(S(=O)(=O)N3CCCCC3)cc2)cc1OC,4.79%
11,Cn1cccc1C(=O)N1CCc2ccccc2C1,-5%
12,CCN(CC)c1ccc(/C=N/Nc2nc(C)cc(C)n2)c(O)c1,50.9% (active)
13,NC(=O)c1c(NC(=O)CSc2nnc(-c3ccco3)n2N)sc2c1CCCC2,34.4% (active)
14,O=C(CSc1ncn[nH]1)Nc1nsc(-c2ccccc2)n1,34.3% (active)
15,COc1ccccc1CNS(=O)(=O)CC12CCC(CC1=O)C2(C)C (configuration not stated),6.59%
16,COc1cc(NC(=O)C2=CC(c3ccc(C)cc3)=NS(=O)(=O)N2C)cc(OC)c1OC,13.1%
17,COc1ccccc1Cc1nc(-c2ccc(C)cc2)no1,0.56%
18,COc1ccc(S(=O)(=O)N2CCC(C(=O)NCCC(=O)NCc3cccc(OC)c3)CC2)cc1,-4.58%
19,CC1C/C(=N/NC(=O)c2cccs2)CC(C)(C)C1 (configuration not stated),-19.4%
20,Cc1cccc(N(Cc2ccccc2)C(=O)c2ccccc2F)c1,0.68%
21,CN(Cc1ccccc1)C(=O)CSc1nc2ccccc2[nH]1,7.79%
22,Cc1cccc(NC(=O)c2sc3nc(N4CCOCC4)c4c(c3c2N)CCCC4)c1,41% (active)
23,O=C(CSc1n[nH]c(-c2cccnc2)n1)Nc1ccnc2ccccc12,-2.9%
24,CCN(CC)c1ccc2oc(=O)c(C)nc2c1,55.5% (active)
25,O=C(N/N=C/c1ccc(O)c(O)c1)C1c2ccccc2Oc2ccccc21,66.5% (active)

row,Compound,inhibition
1,COc1cccc2cc(C(=O)NCc3ccc(C)cc3)c(=N)oc12,3.31%
2,CCN(CC)S(=O)(=O)c1cc([N+](=O)[O-])ccc1N=Nc1c(O)n(C)c2ccccc12,-3.78%
3,Cc1onc(C(=O)Nc2ccc3c(c2)OCO3)c1[N+](=O)[O-],-1.41%
4,CCc1ccc(C(=O)COC(=O)c2ccco2)cc1,1.62%
5,O=C(CSc1nc2ccccc2[nH]1)Nc1nc(-c2ccccc2)c(-c2ccccc2)o1,1.21%
6,O=C(CN1CCN(c2ccc(F)cc2)CC1)Nc1ccccc1,-7.36%
7,COc1ccccc1N1CCN(/N=C/c2ccc(O)cc2O)CC1,9.99%
8,CC(=O)c1ccc(NC(=O)c2ccc(-n3cncn3)c([N+](=O)[O-])c2)cc1,-11.7%
9,O=C(Nn1cnnc1)c1cc(Cl)ccc1Cl,54.6% (active)
10,Cc1cc2ccccc2n1CCC(=O)O,10.5%
11,COc1ccc(C(=O)NC(=S)NNC(=O)c2c(-c3ccccc3)noc2C)cc1,5.86%
12,CCN(CC)CCCNC(=O)c1cc2c(=O)[nH]c3ccc(C)cc3c2s1,0.43%
13,Cc1ccccc1Nc1nnc(SCC(=O)c2cc3ccccc3o2)s1,28.2% (active)
14,O=C(Oc1ccccc1C(=S)N1CCCCC1)c1cc([N+](=O)[O-])cc([N+](=O)[O-])c1,13.9%
15,Cc1csc(NC(=O)Nc2ccccc2[N+](=O)[O-])n1,9.93%
16,COc1cc(CN2CCCN(C)CC2)c([N+](=O)[O-])cc1OC,13.4%
17,CCN(CC)c1ccc(C(=O)NNC(=O)CCc2nc3ccccc3c(=O)[nH]2)cc1,-7.26%
18,O=C(Nc1ccccc1)c1ccco1,2.58%
19,CCOc1ccc(CNC(=O)CCC(=O)N2CCSc3ccccc32)cc1,6.53%
20,COc1ccc(C(=O)CCC(=O)Nc2ccc(Cl)cc2)cc1,-1.71%
21,O=C(CSc1nc(Nc2ccccc2)nc(N2CCOCC2)n1)Nc1cc(Cl)ccc1O,3.26%
22,COC(=O)C1[C@H]2SC(C)(C)C(C(=O)OC)N2C(=O)N1Cc1nc2ccccc2s1 (some centres not stated),2.76%
23,CCCc1nc2ccccc2c(=O)n1/N=C/c1ccc(O)c(O)c1,53.2% (active)
24,O=C(NC(=S)N1CCCCC1c1cccnc1)c1ccccc1 (configuration not stated),4.53%
25,COc1cc(CN2CCN(Cc3ccc(C)cc3)CC2)c([N+](=O)[O-])cc1OC,29.9% (active)

row,Compound,inhibition
1,C/C(=N\NC(=O)c1ccoc1C)c1ccccc1O,31.6% (active)
2,Oc1ccc(C2Nc3cccc4cccc(c34)N2)cc1,31.7% (active)
3,CCS(=O)(=O)Nc1ccc(C(=O)NCCSc2ccccc2)cc1,-4.1%
4,O=C(CSc1nc2ccc([N+](=O)[O-])cc2[nH]1)c1ccc(Cl)cc1,3.49%
5,COc1ccc(CNc2nc3c(c(=O)[nH]c(=O)n3C)n2Cc2ccccc2)cc1,7.49%
6,Cc1nc2ccc(S(=O)(=O)NCC(=O)O)cc2s1,51.8% (active)
7,CCOC(=O)CSc1nnc(NC(=O)C2CC(=O)N(c3ccc(F)cc3)C2)s1 (configuration not stated),-0.3%
8,Cc1ccc(C)c(NC(=O)CCC(=O)N/N=C2/CC(=O)CC(C)(C)C2)c1,-1.68%
9,Cc1nc2sc(C(=O)c3ccccc3)c(N)c2c2c1CCCC2,1.45%
10,Cc1ccnc(SCC(N)=O)n1,3.17%
11,COc1ccc(CN2CCCC(N3CCc4ccccc4C3)C2)c(O)c1 (configuration not stated),1.47%
12,Cc1c(OC(C)C(=O)NCC2CCC(C(=O)O)CC2)ccc2c1oc(=O)c1ccccc12 (configuration not stated),5.1%
13,CCc1ccc(Nc2nnc(SCC(=O)c3ccc4c(c3)NC(=O)CO4)s2)cc1,3.56%
14,O=c1oc2ccccc2cc1-c1cn(-c2ccccc2)c(=S)[nH]1,11.4%
15,CCC(C)NC(=O)C1c2ccccc2Oc2ccccc21 (configuration not stated),-7.47%
16,COc1ccc(CCOC(=O)CNC(=O)c2ccc(Cl)cc2Cl)cc1,2.28%
17,CC1CC(C)CN(CCCNC(=O)c2csc3c2CCCCC3)C1 (configuration not stated),-10.4%
18,CCN1/C(=C/c2ccc3ccc(C)cc3[n+]2CC)Sc2ccccc21,-2.79%
19,COc1ccc(/C=C(\C#N)C(=O)ONC2=NCCCCC2)cc1,3.59%
20,COc1ccccc1CNC(=O)c1ccc(CS(=O)(=O)c2ccccc2)o1,-0.58%
21,O=C(NCCCn1ccnc1)c1cc(-c2ccccc2)on1,-9.41%
22,CC(=O)c1ccc(N2CCN(CC(O)c3ccccc3)CC2)cc1 (configuration not stated),-0.23%
